{"source": "the supplement of paper PMC8540655", "data": [{"test_system": "Aedes aegypti larvae", "test": "larval motility relative to same well at 0 h (fraction); higher = more motile (less active compound), active = 0.4 or less", "conditions": "10 µM; 2 h", "protocol": "(§1)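 MMV Pandemic Response Box compounds were tested at 10 µM (1% v/v DMSO) on Aedes aegypti larvae (18-24 h after hatching, about 10 per well, 96-well plates). Motility was quantified with INVAPP (200-frame movies) at 0, 2 and 24 h. Each well's motility was divided by its own 0 h score, and the median of 3 independent screens is reported.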", "values": [{"molecule": "CC1(C)[C@H](C(=O)O)N2C(=O)C[C@H]2S1(=O)=O", "larval motility": "0.965 (inactive)"}, {"molecule": "COc1ccc(OCc2ccc(COc3c(Cl)cccc3Cl)cc2)c(Cl)c1", "larval motility": "1.19 (inactive)"}, {"molecule": "Nc1nc2c(Cc3cccnc3)c[nH]c2c(=O)[nH]1", "larval motility": "0.722 (inactive)"}, {"molecule": "Cc1onc(-c2ccccc2)c1-c1ccc(S(N)(=O)=O)cc1", "larval motility": "0.513 (inactive)"}, {"molecule": "O=C(CCCC(F)(F)F)N1CCC(c2nc(-c3nccs3)no2)CC1", "larval motility": "0.824 (inactive)"}, {"molecule": "O=c1[nH]c(=O)n(Cc2cccc(Oc3ccccc3)c2)cc1Nc1ccccc1", "larval motility": "0.698 (inactive)"}, {"molecule": "CCCCC(CC)CNC(=N)NC(=N)NCCCCCCNC(=N)NC(=N)NCC(CC)CCCC", "note": "(stereo not given)", "larval motility": "0.646 (inactive)"}, {"molecule": "CCCC1(C2CC2)c2cc(Cl)ccc2NC(=O)N1C", "note": "(stereo not given)", "larval motility": "0.846 (inactive)"}, {"molecule": "CC[C@H](NC(=O)[C@H](C)NC)C(=O)N1C[C@@H](O)C[C@H]1Cc1c(-c2[nH]c3cc(F)ccc3c2C[C@@H]2C[C@H](O)CN2C(=O)[C@H](CC)NC(=O)[C@H](C)NC)[nH]c2cc(F)ccc12", "larval motility": "0.407 (inactive)"}, {"molecule": "Nc1nnnn1CCOc1c2[nH]c3ccc(Cl)cc3c2cc2c1[nH]c1ccc(Cl)cc12", "larval motility": "0.958 (inactive)"}, {"molecule": "CC#C[C@]1(O)CC[C@H]2[C@@H]3CCC4=CC(=O)CCC4=C3[C@@H](c3ccc(N(C)C)cc3)C[C@@]21C", "larval motility": "0.693 (inactive)"}, {"molecule": "N=C(N)c1ccc(COc2ccc(Cl)cc2)cc1", "larval motility": "1.16 (inactive)"}, {"molecule": "CCC(C)(C)c1ccc(CC(C)CN2C[C@@H](C)O[C@@H](C)C2)cc1", "note": "(stereo not given in full)", "larval motility": "0.895 (inactive)"}, {"molecule": "O=C(Cc1ccccc1F)Nc1nc2ccccc2[nH]1", "larval motility": "0.888 (inactive)"}, {"molecule": "CN(C)CCCNC(=O)c1ccc(-c2cc(O)c3ncccc3c2)cc1", "larval motility": "0.79 (inactive)"}, {"molecule": "CC(=O)N1CCN(c2ccc(OCC3COC(Cn4ccnc4)(c4ccc(Cl)cc4Cl)O3)cc2)CC1", "note": "(stereo not given)", "larval motility": "0.527 (inactive)"}, {"molecule": "CC[C@@H](CO)NCCN[C@@H](CC)CO", "larval motility": "0.527 (inactive)"}, {"molecule": "CCCCCOc1ccc(/C=C2\\Oc3c(ccc(O)c3O)C2=O)c(O)c1", "larval motility": "0.621 (inactive)"}, {"molecule": "c1ccc(-c2nnc3c4ccccc4c(N4CCNCC4)nn23)cc1", "larval motility": "0.808 (inactive)"}, {"molecule": "Cc1cccc(CC(=O)N[C@H]2CCOC2=O)c1", "larval motility": "1.05 (inactive)"}]}, {"test_system": "Aedes aegypti larvae", "test": "larval motility relative to same well at 0 h (fraction); higher = more motile (less active compound), active = 0.4 or less", "conditions": "10 µM; 24 h", "protocol": "as §1", "values": [{"molecule": "CC1(C)[C@H](C(=O)O)N2C(=O)C[C@H]2S1(=O)=O", "larval motility": "1.35 (inactive)"}, {"molecule": "COc1ccc(OCc2ccc(COc3c(Cl)cccc3Cl)cc2)c(Cl)c1", "larval motility": "1.03 (inactive)"}, {"molecule": "Nc1nc2c(Cc3cccnc3)c[nH]c2c(=O)[nH]1", "larval motility": "0.771 (inactive)"}, {"molecule": "Cc1onc(-c2ccccc2)c1-c1ccc(S(N)(=O)=O)cc1", "larval motility": "0.435 (inactive)"}, {"molecule": "O=C(CCCC(F)(F)F)N1CCC(c2nc(-c3nccs3)no2)CC1", "larval motility": "1.08 (inactive)"}, {"molecule": "O=c1[nH]c(=O)n(Cc2cccc(Oc3ccccc3)c2)cc1Nc1ccccc1", "larval motility": "0.791 (inactive)"}, {"molecule": "CCCCC(CC)CNC(=N)NC(=N)NCCCCCCNC(=N)NC(=N)NCC(CC)CCCC", "note": "(stereo not given)", "larval motility": "1.07 (inactive)"}, {"molecule": "CCCC1(C2CC2)c2cc(Cl)ccc2NC(=O)N1C", "note": "(stereo not given)", "larval motility": "0.863 (inactive)"}, {"molecule": "CC[C@H](NC(=O)[C@H](C)NC)C(=O)N1C[C@@H](O)C[C@H]1Cc1c(-c2[nH]c3cc(F)ccc3c2C[C@@H]2C[C@H](O)CN2C(=O)[C@H](CC)NC(=O)[C@H](C)NC)[nH]c2cc(F)ccc12", "larval motility": "0.89 (inactive)"}, {"molecule": "Nc1nnnn1CCOc1c2[nH]c3ccc(Cl)cc3c2cc2c1[nH]c1ccc(Cl)cc12", "larval motility": "1.16 (inactive)"}, {"molecule": "CC#C[C@]1(O)CC[C@H]2[C@@H]3CCC4=CC(=O)CCC4=C3[C@@H](c3ccc(N(C)C)cc3)C[C@@]21C", "larval motility": "0.826 (inactive)"}, {"molecule": "N=C(N)c1ccc(COc2ccc(Cl)cc2)cc1", "larval motility": "0.589 (inactive)"}, {"molecule": "CCC(C)(C)c1ccc(CC(C)CN2C[C@@H](C)O[C@@H](C)C2)cc1", "note": "(stereo not given in full)", "larval motility": "0.765 (inactive)"}, {"molecule": "O=C(Cc1ccccc1F)Nc1nc2ccccc2[nH]1", "larval motility": "0.669 (inactive)"}, {"molecule": "CN(C)CCCNC(=O)c1ccc(-c2cc(O)c3ncccc3c2)cc1", "larval motility": "0.683 (inactive)"}, {"molecule": "CC(=O)N1CCN(c2ccc(OCC3COC(Cn4ccnc4)(c4ccc(Cl)cc4Cl)O3)cc2)CC1", "note": "(stereo not given)", "larval motility": "1.14 (inactive)"}, {"molecule": "CC[C@@H](CO)NCCN[C@@H](CC)CO", "larval motility": "0.604 (inactive)"}, {"molecule": "CCCCCOc1ccc(/C=C2\\Oc3c(ccc(O)c3O)C2=O)c(O)c1", "larval motility": "1.4 (inactive)"}, {"molecule": "c1ccc(-c2nnc3c4ccccc4c(N4CCNCC4)nn23)cc1", "larval motility": "1.34 (inactive)"}, {"molecule": "Cc1cccc(CC(=O)N[C@H]2CCOC2=O)c1", "larval motility": "1.31 (inactive)"}]}]}
